# Results filed as inconclusive are left out. Active and inactive are the calls of the source. The calls were made as follows, unless noted: active = hit-call score of the fitted dose curve at least 0.9, where 1 is the maximum; inactive = score below 0.9.
# Columns and labels:
# [1] = molecular target: Paired box protein Pax-6 (Homo sapiens) (UniProt P26367); assay: ATG_Pax6_CIS: Attagene CIS-FACTORIAL HepG2 Assay for human Paired Box 6 (PAX6) (AID 2282956); conditions: HepG2 CIS-FACTORIAL PAX6 reporter transcription, RNA readout; actives raise or lower the signal
# Sequence of Paired box protein Pax-6 (Homo sapiens) (P26367 whole entry, looked up): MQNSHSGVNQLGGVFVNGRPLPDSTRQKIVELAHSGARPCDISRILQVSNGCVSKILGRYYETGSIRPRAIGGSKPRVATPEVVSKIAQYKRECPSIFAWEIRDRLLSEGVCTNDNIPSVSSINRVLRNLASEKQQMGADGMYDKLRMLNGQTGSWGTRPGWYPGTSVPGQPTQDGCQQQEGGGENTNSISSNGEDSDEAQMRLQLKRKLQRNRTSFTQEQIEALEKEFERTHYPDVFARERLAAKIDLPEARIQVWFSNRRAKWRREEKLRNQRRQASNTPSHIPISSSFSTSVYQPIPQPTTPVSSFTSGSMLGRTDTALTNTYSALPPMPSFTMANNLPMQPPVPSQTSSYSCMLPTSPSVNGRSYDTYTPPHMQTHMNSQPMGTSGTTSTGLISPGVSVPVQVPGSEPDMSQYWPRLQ
# How it was run: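 Multiplexed cis-reporter HepG2 system; 24 h treatment; reporter mRNA read by RT-PCR/CE fluorescence; bidirectional fit vs DMSO.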
# [2] = ATG_PXRE_CIS: Attagene CIS-FACTORIAL HepG2 Assay for human Pregnane X Receptor Element (PXRE) (AID 2282957); conditions: HepG2 Attagene CIS-FACTORIAL PXRE reporter, mRNA; actives raise or lower the signal
# How it was run: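 Cis-element reporter mRNA in human hepatoma HepG2 cells is measured 24 h post-dosing by RT-PCR, primer-extension labeling and capillary electrophoresis; gain or loss of signal is fitted relative to DMSO.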
# [3] = ATG_PPRE_CIS: Attagene CIS-FACTORIAL HepG2 Assay for human Peroxisome Proliferator-activated Response Element (PPRE) (AID 2282958); conditions: HepG2 PPRE cis-element reporter, Attagene transcription factor profiling; actives raise or lower the signal
# How it was run: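 Read-out: fluorescent reporter mRNA fragments resolved by capillary electrophoresis after RT-PCR. HepG2 cells carried transiently transfected PPRE-driven cis reporter constructs and were dosed for 24 h; gain or loss of signal fitted relative to DMSO.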
# [4] = ATG_RORE_CIS: Attagene CIS-FACTORIAL HepG2 Assay for human RAR-related Orphan Receptor Element (RORE) (AID 2282959); conditions: HepG2 Attagene cis-factorial RORE reporter, mRNA; actives raise or lower the signal
# How it was run: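 Readout: fluorescent reporter mRNA by RT-PCR plus capillary electrophoresis, 24 h after dosing transfected HepG2 cells. Endogenous transcription factor activity on a cis promoter element is measured. Gain or loss of signal fitted against DMSO.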
# [5] = ATG_Sox_CIS: Attagene CIS-FACTORIAL HepG2 Assay for human SRY-box transcription factor (SOX) (AID 2282960); conditions: HepG2 Attagene cis-factorial SOX reporter, mRNA; actives raise or lower the signal
# How it was run: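 Read-out: fluorescent RT-PCR products of SOX1-linked reporter transcripts resolved by capillary electrophoresis, fitted bidirectionally against DMSO. Transiently transfected HepG2 cells, 24 h after chemical exposure, endogenous transcription factor activity.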
# [6] = molecular target: Transcription factor Sp1 (Homo sapiens) (UniProt P08047); assay: ATG_Sp1_CIS: Attagene CIS-FACTORIAL HepG2 Assay for human Specificity Protein 1 (Sp1) (AID 2282961); conditions: HepG2 Sp1 cis-reporter transcription, actives raise or lower the signal
# Sequence of Transcription factor Sp1 (Homo sapiens) (P08047 whole entry, looked up): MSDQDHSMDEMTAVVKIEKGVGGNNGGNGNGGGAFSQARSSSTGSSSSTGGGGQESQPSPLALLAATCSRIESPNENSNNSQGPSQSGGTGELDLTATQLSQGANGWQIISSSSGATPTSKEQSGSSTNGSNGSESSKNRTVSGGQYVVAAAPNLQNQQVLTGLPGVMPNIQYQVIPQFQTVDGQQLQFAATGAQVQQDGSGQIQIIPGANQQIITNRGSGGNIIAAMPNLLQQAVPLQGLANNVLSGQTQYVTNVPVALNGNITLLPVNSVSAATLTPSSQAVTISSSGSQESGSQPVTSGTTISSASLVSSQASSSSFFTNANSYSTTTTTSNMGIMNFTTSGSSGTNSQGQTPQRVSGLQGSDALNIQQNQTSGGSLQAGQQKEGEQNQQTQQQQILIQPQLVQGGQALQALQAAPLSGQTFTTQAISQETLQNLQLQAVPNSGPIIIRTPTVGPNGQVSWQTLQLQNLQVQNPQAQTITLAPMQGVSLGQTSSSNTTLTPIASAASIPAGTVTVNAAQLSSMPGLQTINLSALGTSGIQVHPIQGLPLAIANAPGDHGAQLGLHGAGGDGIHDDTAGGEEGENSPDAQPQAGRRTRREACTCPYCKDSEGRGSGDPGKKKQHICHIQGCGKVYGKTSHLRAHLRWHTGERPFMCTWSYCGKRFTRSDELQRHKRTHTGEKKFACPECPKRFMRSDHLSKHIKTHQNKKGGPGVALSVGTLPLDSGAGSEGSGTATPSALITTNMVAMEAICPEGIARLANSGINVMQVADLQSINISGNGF
# How it was run: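 Read-out: fluorescence of 6-FAM-labeled, HpaI-digested RT-PCR products separated by capillary electrophoresis. HepG2 cells carried transfected cis-element reporter units and were exposed to chemicals for 24 h; gain or loss of signal fitted relative to DMSO.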
# [7] = ATG_SREBP_CIS: Attagene CIS-FACTORIAL HepG2 Assay for human Sterol Regulatory Element Binding (SREBP) (AID 2282962); conditions: HepG2 Attagene cis-factorial SREBP reporter, mRNA; actives raise or lower the signal
# How it was run: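 mRNA induction of transfected cis-promoter reporters in HepG2 cells, 24 h post-dose. Detection: RT-PCR with 6-FAM-labelled products, HpaI digest, capillary electrophoresis. DMSO served as negative control and baseline.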
# [8] = molecular target: Signal transducer and activator of transcription 3 (Homo sapiens) (UniProt P40763); assay: ATG_STAT3_CIS: Attagene CIS-FACTORIAL HepG2 Assay for human Signal Transducer and Activator of Transcription 3 (STAT3) (AID 2282963); conditions: HepG2, Attagene cis-factorial STAT3 reporter transcription; actives raise or lower the signal
# Sequence of Signal transducer and activator of transcription 3 (Homo sapiens) (P40763 whole entry, looked up): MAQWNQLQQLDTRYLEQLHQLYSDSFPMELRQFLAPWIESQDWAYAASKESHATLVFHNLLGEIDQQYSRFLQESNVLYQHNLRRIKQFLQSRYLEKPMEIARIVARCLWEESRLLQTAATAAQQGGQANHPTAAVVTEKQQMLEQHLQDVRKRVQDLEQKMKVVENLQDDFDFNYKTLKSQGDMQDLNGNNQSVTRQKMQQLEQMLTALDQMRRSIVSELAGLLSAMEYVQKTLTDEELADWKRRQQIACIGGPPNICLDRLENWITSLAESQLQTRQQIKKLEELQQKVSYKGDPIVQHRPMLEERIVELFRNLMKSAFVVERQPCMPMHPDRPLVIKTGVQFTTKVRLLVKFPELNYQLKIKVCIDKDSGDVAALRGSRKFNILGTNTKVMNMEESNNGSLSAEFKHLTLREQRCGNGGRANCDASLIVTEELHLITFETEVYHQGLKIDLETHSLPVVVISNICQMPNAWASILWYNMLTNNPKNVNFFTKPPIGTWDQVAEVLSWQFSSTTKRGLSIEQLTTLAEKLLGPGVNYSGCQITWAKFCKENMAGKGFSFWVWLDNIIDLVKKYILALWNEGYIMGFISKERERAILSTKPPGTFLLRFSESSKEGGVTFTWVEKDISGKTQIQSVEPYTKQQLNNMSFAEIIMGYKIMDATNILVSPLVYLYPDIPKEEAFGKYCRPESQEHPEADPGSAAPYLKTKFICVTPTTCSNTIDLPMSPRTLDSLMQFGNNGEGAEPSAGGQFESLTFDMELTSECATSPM
# How it was run: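 After a 24 h compound incubation, total RNA from MRTU-transfected HepG2 cells was converted to cDNA and reporter sequences PCR-amplified, labelled and profiled by capillary electrophoresis. Gain and loss of signal were referenced to DMSO.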
# [9] = ATG_TA_CIS: Attagene CIS-FACTORIAL HepG2 Assay for human TA Basal Promoter (AID 2282964); conditions: HepG2 Attagene CIS-factorial TA basal promoter reporter; actives raise or lower the signal
# How it was run: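 Transient MRTU transfection of HepG2 preceded 24 h compound exposure. Reporter mRNA levels were then read by RT-PCR with capillary electrophoresis, and this background-control endpoint was fitted bidirectionally to DMSO.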
# [10] = ATG_TCF_b_cat_CIS: Attagene CIS-FACTORIAL HepG2 Assay for human T-Cell-Factor with beta-catenin (TCF/b-cat) (AID 2282965); conditions: HepG2 TCF/beta-catenin cis-reporter transcription, actives raise or lower the signal
# How it was run: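 Endogenous transcription factor activity is captured through cis-promoter reporter constructs transiently introduced into human HepG2 liver cells. Induced reporter mRNA is measured after 24 h and fitted bidirectionally relative to DMSO.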
# [11] = ATG_TAL_CIS: Attagene CIS-FACTORIAL HepG2 Assay for human TAL Basal Promoter (AID 2282966); conditions: HepG2 Attagene cis-factorial TAL promoter reporter; actives raise or lower the signal;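 also: background control endpoint measuring basal TAL promoter reporter mRNA not a specific factor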
# How it was run: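 In this cell-based multiplex, HepG2 liver cells bearing cis-promoter reporter constructs are dosed for 24 hours. Total RNA is reverse-transcribed and amplified, labelled fragments are sized by capillary electrophoresis, and signal changes are fitted bidirectionally versus DMSO.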
# [12] = ATG_TGFb_CIS: Attagene CIS-FACTORIAL HepG2 Assay for human Transforming Growth Factor (TGF) (AID 2282967); conditions: HepG2 Attagene CIS TGFb reporter, mRNA transcription; actives raise or lower the signal
# How it was run: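 After a 24-hour incubation with compound, transfected HepG2 cells were lysed for RNA; reporter cDNA was amplified, fluorescently end-labeled and separated by CE. DMSO served as baseline for bidirectional fits.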
# [13] = ATG_VDRE_CIS: Attagene CIS-FACTORIAL HepG2 Assay for human Vitamin D Receptor Element (VDRE) (AID 2282968); conditions: HepG2 VDRE cis-reporter transcription, actives raise or lower the signal
# How it was run: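 In transiently transfected HepG2 liver cells, gain or loss of reporter mRNA after 24 h exposure is scored relative to DMSO, using fluorescence detection by capillary electrophoresis of RT-PCR products.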
# [14] = molecular target: Nuclear receptor subfamily 1 group I member 3 (Homo sapiens) (UniProt Q14994); assay: ATG_CAR_TRANS: Attagene TRANS-FACTORIAL HepG2 Assay for human Constitutive Androstane Receptor (CAR) (AID 2282969; active = hit-call score of the fitted dose curve at least 0.9, where 1 is the maximum;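 also: activators raise reporter mRNA above DMSO so AC50 marks induction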); conditions: HepG2 Attagene TRANS-FACTORIAL CAR reporter
# Sequence of Nuclear receptor subfamily 1 group I member 3 (Homo sapiens) (Q14994 whole entry, looked up, the tested form may be a part): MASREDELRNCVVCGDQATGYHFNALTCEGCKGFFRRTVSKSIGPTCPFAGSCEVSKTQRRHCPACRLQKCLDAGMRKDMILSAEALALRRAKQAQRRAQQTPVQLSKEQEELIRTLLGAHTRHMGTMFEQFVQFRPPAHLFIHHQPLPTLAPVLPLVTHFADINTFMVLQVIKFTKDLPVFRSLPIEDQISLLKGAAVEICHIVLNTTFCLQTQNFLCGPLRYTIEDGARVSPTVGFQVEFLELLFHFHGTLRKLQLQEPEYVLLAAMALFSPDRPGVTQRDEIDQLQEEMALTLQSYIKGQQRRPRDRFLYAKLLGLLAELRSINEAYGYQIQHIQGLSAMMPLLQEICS
# How it was run: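 Readout is reporter mRNA induction, quantified by fluorescent primer extension and capillary electrophoresis after RT-PCR. Cells were HepG2 transiently carrying chimeric NR-Gal4 constructs with GAL4-UAS reporters, treated for 24 h; activity scored upward from DMSO.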
# [15] = molecular target: Estrogen receptor (Homo sapiens) (UniProt P03372); assay: ATG_ERa_TRANS: Attagene TRANS-FACTORIAL HepG2 Assay for human Estrogen Receptor alpha (ERa) (AID 2282970; active = hit-call score of the fitted dose curve at least 0.9, where 1 is the maximum); conditions: HepG2 Attagene TRANS ERa GAL4 reporter, mRNA
# Sequence of Estrogen receptor (Homo sapiens) (P03372 whole entry, looked up, the tested form may be a part): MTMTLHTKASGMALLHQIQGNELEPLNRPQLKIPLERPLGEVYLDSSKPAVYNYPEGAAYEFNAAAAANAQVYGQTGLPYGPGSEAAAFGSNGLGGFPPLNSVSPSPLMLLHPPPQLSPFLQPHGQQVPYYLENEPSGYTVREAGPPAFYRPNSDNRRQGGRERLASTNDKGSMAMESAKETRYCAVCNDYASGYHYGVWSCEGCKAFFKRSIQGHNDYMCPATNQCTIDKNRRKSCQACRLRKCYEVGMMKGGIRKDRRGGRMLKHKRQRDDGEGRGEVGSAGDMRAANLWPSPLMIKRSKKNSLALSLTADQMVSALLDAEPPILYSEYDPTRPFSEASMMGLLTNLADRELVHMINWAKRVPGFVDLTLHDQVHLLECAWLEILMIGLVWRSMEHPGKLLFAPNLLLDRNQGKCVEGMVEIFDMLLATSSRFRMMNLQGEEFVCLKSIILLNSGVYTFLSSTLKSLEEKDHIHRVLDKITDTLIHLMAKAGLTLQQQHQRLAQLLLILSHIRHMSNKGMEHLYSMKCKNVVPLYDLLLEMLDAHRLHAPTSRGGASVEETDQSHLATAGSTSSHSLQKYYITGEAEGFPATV
# How it was run: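 After 24 h of compound treatment, RNA from HepG2 cells bearing transfected GAL4-UAS reporter constructs is converted to cDNA, amplified and fluorescently labelled. Capillary electrophoresis resolves the ERa-linked reporter; DMSO serves as negative control.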
# [16] = molecular target: X-box-binding protein 1 (Homo sapiens) (UniProt P17861); assay: ATG_Xbp1_CIS: Attagene CIS-FACTORIAL HepG2 Assay for human X-box Binding Protein 1 (XBP1) (AID 2282972); conditions: HepG2 XBP1 cis-element reporter, Attagene multiplex; actives raise or lower the signal
# Sequence of X-box-binding protein 1 (Homo sapiens) (P17861 whole entry, looked up, the tested form may be a part): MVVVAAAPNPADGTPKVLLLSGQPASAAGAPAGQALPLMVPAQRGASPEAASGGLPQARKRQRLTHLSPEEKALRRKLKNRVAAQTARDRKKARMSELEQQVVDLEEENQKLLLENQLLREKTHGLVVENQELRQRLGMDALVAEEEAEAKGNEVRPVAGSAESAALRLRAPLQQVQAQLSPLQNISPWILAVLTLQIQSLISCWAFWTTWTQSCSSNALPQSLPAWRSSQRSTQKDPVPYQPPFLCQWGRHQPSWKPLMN
# How it was run: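 Fluorescence-labelled cDNA fragments from reporter transcripts, separated by capillary electrophoresis, give the signal. Source: HepG2 cells transfected with promoter-driven reporter units, harvested 24 h post-dose. DMSO served as reference for bidirectional curve fitting.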
# [17] = ATG_M_19_TRANS: Attagene TRANS-FACTORIAL HepG2 Assay for M19 Transcription Factor (Internal Marker) (AID 2282974; active = hit-call score of the fitted dose curve at least 0.9, where 1 is the maximum); conditions: HepG2 Attagene TRANS-FACTORIAL M19 internal marker reporter
# How it was run: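 24 h chemical exposure of transiently transfected HepG2 (MRTU library). RNA → oligo(dT) RT → PCR → 6-FAM labelling → HpaI cut → CE fluorescence. Positive-direction fit vs DMSO baseline; background internal-marker readout.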
# [18] = ATG_GAL4_TRANS: Attagene TRANS-FACTORIAL HepG2 Assay for GAL4 (Internal Marker) (AID 2282976; active = hit-call score of the fitted dose curve at least 0.9, where 1 is the maximum); conditions: HepG2 Attagene TRANS GAL4 internal marker reporter
# How it was run: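 RT-PCR/capillary electrophoresis readout of reporter mRNA. HepG2, transient MRTU transfection (GAL4-UAS reporters), 24 h compound exposure. Background-control endpoint, positive direction vs DMSO baseline.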
# [19] = molecular target: Estrogen-related receptor gamma (Homo sapiens) (UniProt P62508); assay: ATG_ERRg_TRANS: Attagene TRANS-FACTORIAL HepG2 Assay for human Estrogen-Related Receptor gamma (ERRg) (AID 2282977; active = hit-call score of the fitted dose curve at least 0.9, where 1 is the maximum;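 also: hits increase reporter signal over DMSO so potencies reflect activators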); conditions: HepG2 Attagene TRANS reporter, ERRg transactivation
# Sequence of Estrogen-related receptor gamma (Homo sapiens) (P62508 whole entry, looked up, the tested form may be a part): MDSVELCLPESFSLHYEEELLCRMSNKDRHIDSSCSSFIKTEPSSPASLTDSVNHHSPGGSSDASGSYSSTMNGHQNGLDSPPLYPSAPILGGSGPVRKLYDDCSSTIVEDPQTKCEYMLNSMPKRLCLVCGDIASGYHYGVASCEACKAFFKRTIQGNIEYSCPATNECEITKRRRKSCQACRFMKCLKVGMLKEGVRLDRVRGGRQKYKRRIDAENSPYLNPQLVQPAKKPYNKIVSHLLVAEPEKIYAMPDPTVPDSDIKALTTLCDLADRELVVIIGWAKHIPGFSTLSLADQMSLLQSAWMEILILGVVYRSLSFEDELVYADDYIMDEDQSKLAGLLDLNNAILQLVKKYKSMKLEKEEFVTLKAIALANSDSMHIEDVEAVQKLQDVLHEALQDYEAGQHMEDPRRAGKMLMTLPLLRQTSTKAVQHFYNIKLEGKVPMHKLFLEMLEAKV
# How it was run: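 HepG2 cells transiently transfected with multiplexed GAL4-UAS reporter units and chimeric NR-Gal4 constructs were exposed to test chemicals for 24 h. Reporter mRNA was measured by RT-PCR, 6-FAM primer extension, HpaI digestion and capillary electrophoresis; gain-of-signal versus DMSO.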
# [20] = molecular target: Steroid hormone receptor ERR1 (Homo sapiens) (UniProt P11474); assay: ATG_ERRa_TRANS: Attagene TRANS-FACTORIAL HepG2 Assay for human Estrogen-Related Receptor alpha (ERRa) (AID 2282971; active = hit-call score of the fitted dose curve at least 0.9, where 1 is the maximum); conditions: HepG2 Attagene TRANS reporter, ERRa transactivation
# Sequence of Steroid hormone receptor ERR1 (Homo sapiens) (P11474 whole entry, looked up, the tested form may be a part): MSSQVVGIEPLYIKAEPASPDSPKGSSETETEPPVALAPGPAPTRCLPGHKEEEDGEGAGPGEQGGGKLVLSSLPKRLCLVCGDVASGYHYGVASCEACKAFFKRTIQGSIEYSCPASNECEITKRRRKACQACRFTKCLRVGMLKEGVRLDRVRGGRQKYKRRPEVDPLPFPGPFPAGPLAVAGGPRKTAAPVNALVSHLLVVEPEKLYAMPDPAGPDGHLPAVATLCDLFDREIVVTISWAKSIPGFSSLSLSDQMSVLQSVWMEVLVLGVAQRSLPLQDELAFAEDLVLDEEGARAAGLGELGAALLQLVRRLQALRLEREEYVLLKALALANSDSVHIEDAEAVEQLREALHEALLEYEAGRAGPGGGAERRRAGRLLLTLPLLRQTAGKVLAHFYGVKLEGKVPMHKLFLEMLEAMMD
# How it was run: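 Transfected HepG2, 24 h dosing, ERRa-Gal4 chimera driving GAL4-UAS reporter. Readout: reporter mRNA via RT-PCR plus capillary electrophoresis (fluorescence). Positive direction vs DMSO control.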
smiles,measurement,setting,value
O=CN1CCCCC1,outcome,[1],inactive
same,outcome,[2],inactive
same,outcome,[3],inactive
same,outcome,[4],inactive
same,outcome,[5],inactive
same,outcome,[6],inactive
same,outcome,[7],inactive
same,outcome,[8],inactive
same,outcome,[9],inactive
same,outcome,[10],inactive
same,outcome,[11],inactive
same,outcome,[12],inactive
same,outcome,[13],inactive
same,outcome,[14],inactive
same,outcome,[15],inactive
same,outcome,[16],inactive
same,outcome,[17],inactive
same,outcome,[18],inactive
CCCc1ccc(OC)cc1,outcome,[1],inactive
same,outcome,[2],inactive
same,outcome,[3],inactive
same,outcome,[4],inactive
same,outcome,[5],inactive
same,outcome,[6],inactive
same,outcome,[7],inactive
same,outcome,[8],inactive
same,outcome,[9],inactive
same,outcome,[10],inactive
same,outcome,[11],inactive
same,outcome,[12],inactive
same,outcome,[13],inactive
same,outcome,[15],inactive
same,outcome,[16],inactive
same,outcome,[17],inactive
CC(=O)Nc1ccc2c(c1)Cc1cc(NC(C)=O)ccc1-2,outcome,[1],inactive
same,outcome,[2],inactive
same,outcome,[3],inactive
same,outcome,[4],inactive
same,outcome,[5],inactive
same,outcome,[6],inactive
same,outcome,[7],inactive
same,outcome,[8],inactive
same,outcome,[9],inactive
same,outcome,[10],inactive
same,outcome,[11],inactive
same,outcome,[12],inactive
same,outcome,[13],inactive
same,outcome,[14],inactive
same,outcome,[16],inactive
O=C1CCCN1CCO,outcome,[1],inactive
same,outcome,[2],inactive
same,outcome,[3],inactive
same,outcome,[4],inactive
same,outcome,[5],inactive
same,outcome,[6],inactive
same,outcome,[7],inactive
same,outcome,[8],inactive
same,outcome,[9],inactive
same,outcome,[10],inactive
same,outcome,[11],inactive
same,outcome,[12],inactive
same,outcome,[13],inactive
same,outcome,[14],inactive
same,outcome,[15],inactive
same,outcome,[16],inactive
same,outcome,[17],inactive
CNC(=S)NN,outcome,[1],inactive
same,outcome,[2],inactive
same,outcome,[3],inactive
same,outcome,[4],inactive
same,outcome,[5],inactive
same,outcome,[6],inactive
same,outcome,[7],inactive
same,outcome,[8],inactive
same,outcome,[9],inactive
same,outcome,[10],inactive
same,outcome,[11],inactive
same,outcome,[12],inactive
same,outcome,[13],inactive
same,outcome,[15],inactive
same,outcome,[16],inactive
same,outcome,[17],inactive
same,outcome,[18],inactive
same,outcome,[19],inactive
O=C(Oc1ccccc1)c1ccc2ccccc2c1O,outcome,[1],inactive
same,AC50,[2],21.5 µM (active)
same,AC50,[3],41.6 µM (active)
same,AC50,[4],34.3 µM (active)
same,outcome,[5],inactive
same,outcome,[6],inactive
same,outcome,[7],inactive
same,AC50,[8],26.1 µM (active)
same,AC50,[9],54.9 µM (active)
same,outcome,[10],inactive
same,outcome,[11],inactive
same,AC50,[12],49 µM (active)
same,AC50,[13],26.4 µM (active)
same,outcome,[14],inactive
same,outcome,[15],inactive
same,outcome,[20],inactive
same,AC50,[16],38.6 µM (active)
CC(=O)OCCC1CCCCC1,outcome,[1],inactive
same,AC50,[2],31.8 µM (active)
same,outcome,[3],inactive
same,outcome,[4],inactive
same,outcome,[5],inactive
same,outcome,[6],inactive
same,outcome,[7],inactive
same,outcome,[8],inactive
same,outcome,[9],inactive
same,outcome,[10],inactive
same,outcome,[11],inactive
same,outcome,[12],inactive
same,outcome,[13],inactive
same,outcome,[14],inactive
same,outcome,[15],inactive
same,outcome,[16],inactive
same,outcome,[17],inactive
CCC(C)(C)C1CCCCC1OC(C)=O (stereo unspecified),outcome,[1],inactive
same,AC50,[2],27.2 µM (active)
same,outcome,[3],inactive
same,outcome,[4],inactive
same,outcome,[5],inactive
same,outcome,[6],inactive
same,outcome,[7],inactive
same,outcome,[8],inactive
same,outcome,[9],inactive
same,outcome,[10],inactive
same,outcome,[11],inactive
same,outcome,[12],inactive
same,outcome,[13],inactive
same,outcome,[14],inactive
same,outcome,[15],inactive
same,outcome,[20],inactive
same,outcome,[16],inactive
same,outcome,[18],inactive
